Source: PubChem BioAssay AID1159580 (chemical genetic matrix, 2015)
“And” between values parts separate entries of the source, which are not always exact repeats. Equal values may be shown once. Out of some 5,500 compounds screened, about 2,000 (36%) were called active. Inconclusive results (about 18%) are left out. No stated cut-off is given here; in the data, active means normalized growth mostly below about 0.91 (no sharp cut-off); inconclusive means no clear call, values can overlap the other calls; inactive means mostly above about 0.92. The list shows a part of the results.

Experiment: chemical genetic growth profiling, strain panel (AID 1159580);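 further: tested at 20 µM; growth read once vehicle control cultures reached saturation at 30 °C; 1 = growth at the plate median or of vehicle wells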
Conditions: S. cerevisiae deletion strains, growth OD

Measured: normalized growth

COC(=O)COc1cc(Cl)c(Cl)cc1Cl
active: locus YDR137W, strain rgp1, stronger effect = lower value 0.839
0.853 (inactive) and 0.874 (active): locus YJL095W, strain BCK1, stronger effect = lower value
inactive: locus YAL013W, strain DEP1, stronger effect = lower value 0.982 | locus YAL021C, strain ccr4, stronger effect = lower value 0.993 | locus YAL026C, strain drs2, stronger effect = lower value 0.996 | locus YAL030W, strain snc1, stronger effect = lower value 0.998 | locus YBL061C, strain skt5, stronger effect = lower value 0.989 | locus YBR009C, strain hhf1, stronger effect = lower value 0.989 | locus YBR021W, strain FUR4, stronger effect = lower value 0.98 | locus YBR023C, strain chs3, stronger effect = lower value 0.99 | locus YBR171W, strain sec66, stronger effect = lower value 1.01 | locus YBR229C, strain ROT2, stronger effect = lower value 0.981 | locus YBR231C, strain swc5, stronger effect = lower value 0.99 | locus YBR279W, strain paf1, stronger effect = lower value 1 | locus YCL011C, strain gbp2, stronger effect = lower value 0.99 | locus YCL016C, strain dcc1, stronger effect = lower value 1.01 | locus YCL029C, strain bik1, stronger effect = lower value 0.957 | locus YCL061C, strain MRC1, stronger effect = lower value 0.985 | locus YCL069W, strain vba3, stronger effect = lower value 0.986 | locus YCR088W, strain abp1, stronger effect = lower value 0.985 | locus YDL005C, strain med2, stronger effect = lower value 1.01 | locus YDL035C, strain GPR1, stronger effect = lower value 1.01 | locus YDL040C, strain nat1, stronger effect = lower value 0.996 | locus YDL074C, strain BRE1, stronger effect = lower value 0.943 | locus YDL101C, strain DUN1, stronger effect = lower value 0.977 | locus YDL134C, strain PPH21, stronger effect = lower value 0.978 | locus YDL185W, strain tfp1, stronger effect = lower value 0.992 | locus YDL192W, strain arf1, stronger effect = lower value 0.989 | locus YDR001C, strain nth1, stronger effect = lower value 0.988 | locus YDR069C, strain doa4, stronger effect = lower value 1.02 | locus YDR101C, strain arx1, stronger effect = lower value 0.954 | locus YDR150W, strain NUM1, stronger effect = lower value 0.976 | locus YDR159W, strain sac3, stronger effect = lower value 0.973 | locus YDR162C, strain NBP2, stronger effect = lower value 0.965 | locus YDR195W, strain ref2 1.02 | locus YDR297W, strain sur2, stronger effect = lower value 1.02 | locus YDR318W, strain mcm21, stronger effect = lower value 0.955 | locus YDR334W, strain swr1, stronger effect = lower value 1 | locus YDR335W, strain msn5, stronger effect = lower value 1.01 | locus YDR388W, stronger effect = lower value 0.974 | locus YDR392W, strain spt3, stronger effect = lower value 0.963 | locus YDR502C, strain sam2, stronger effect = lower value 0.969 | locus YEL003W, strain gim4, stronger effect = lower value 1.01 | locus YEL037C, strain rad23, stronger effect = lower value 0.997 | locus YEL061C, strain CIN8 (second series), stronger effect = lower value 0.993 | locus YEL061C, strain CIN8, stronger effect = lower value 0.98 | locus YER015W, strain faa2, stronger effect = lower value 0.998 | locus YER016W, strain bim1, stronger effect = lower value 0.999 | locus YER110C, stronger effect = lower value 0.954 | locus YER111C, strain swi4, stronger effect = lower value 0.997 | locus YER155C, strain BEM2 (second series), stronger effect = lower value 1.01 | locus YER155C, strain BEM2, stronger effect = lower value 0.983 | locus YER167W, strain BCK2, stronger effect = lower value 0.975 | locus YFR010W, strain ubp6, stronger effect = lower value 1.01 | locus YGL078C, strain dbp3, stronger effect = lower value 0.96 | locus YGL086W, strain mad1, stronger effect = lower value 0.976 | locus YGL167C, strain pmr1, stronger effect = lower value 0.997 | locus YGL173C, strain kem1, stronger effect = lower value 0.998 | locus YGL227W, strain vid30, stronger effect = lower value 0.979 | locus YGL240W, strain doc1, stronger effect = lower value 0.995 | locus YGL248W, strain PDE1, stronger effect = lower value 0.987 | locus YGL253W, strain hxk2, stronger effect = lower value 1.01 | locus YGR078C, strain PAC10, stronger effect = lower value 0.968 | locus YGR135W, strain pre9, stronger effect = lower value 0.971 | locus YGR229C, strain SMI1, stronger effect = lower value 0.942 | locus YGR252W, strain gcn5, stronger effect = lower value 1 | locus YHR013C, strain ard1, stronger effect = lower value 1.13 | locus YHR027C, strain rpn1, stronger effect = lower value 1.03 | locus YHR030C, strain SLT2, stronger effect = lower value 0.967 and 0.86 | locus YHR079C, strain IRE1 (second series), stronger effect = lower value 0.953 | locus YHR079C, strain IRE1, stronger effect = lower value 0.884 | locus YHR094C, strain hxt1, stronger effect = lower value 0.964 | locus YHR129C, strain ARP1, stronger effect = lower value 0.976 | locus YHR142W, strain chs7, stronger effect = lower value 0.988 | locus YHR200W, strain rpn10, stronger effect = lower value 0.982 | locus YIL066C, strain RNR3, stronger effect = lower value 0.948 | locus YIL073C, strain SPO22, stronger effect = lower value 1.04 | locus YIL125W, strain kgd1, stronger effect = lower value 0.957 | locus YIR030C, strain dcg1, stronger effect = lower value 0.953 | locus YJL092W, strain hpr5, stronger effect = lower value 0.989 | locus YJL095W, strain BCK1 (second series), stronger effect = lower value 0.991 | locus YJL115W, strain asf1, stronger effect = lower value 1.01 | locus YJL129C, strain trk1, stronger effect = lower value 0.971 | locus YJL134W, strain LCB3, stronger effect = lower value 0.974 | locus YJL154C, strain vps35, stronger effect = lower value 0.99 | locus YJL164C, strain tpk1, stronger effect = lower value 0.997 | locus YJL166W, strain qcr8, stronger effect = lower value 0.995 | locus YJL168C, strain set2, stronger effect = lower value 0.976 | locus YJL187C, strain SWE1 (second series), stronger effect = lower value 0.983 | locus YJL187C, strain SWE1, stronger effect = lower value 1 | locus YJR043C, strain POL32, stronger effect = lower value 0.942 | locus YJR066W, strain TOR1, stronger effect = lower value 0.842
